Measured values taken from the supplement of paper PMC6555819.

Key:
Experiment in all cases: PBM binding z-score (relative to random genomic background probes); higher = stronger binding; sequences stand for … in GC…GCGATTGACAGCGTAGAATGAAGG
[1] = tested on: RARb homodimer (NR concentration 270 nM)
Procedure, shortened: (§1)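 Random background probes are the reference for binding z-scores. These scores derive from regression-normalized fluorescence on custom Agilent 4×180K protein-binding microarrays incubated 1 h with ligand-free nuclear receptor dimers. Binding was detected with antibodies against each partner (one per run).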

[2] = tested on: RARg:RXRa (NR concentration 270 nM, RXRa partner concentration 90 nM)
Procedure, shortened: as §1

[3] = tested on: RARg homodimer (NR concentration 270 nM)
Procedure, shortened: as §1

[4] = tested on: RXRa DBDmut IVT, anti-RXR (DBD mutation: RXRa K156A/R161A, NR concentration 90 nM)
Procedure, shortened: as §1

[5] = tested on: RXRa homodimer (NR concentration 180 nM)
Procedure, shortened: as §1

[6] = tested on: THRa:RXRa (NR concentration 90 nM, RXRa partner concentration 90 nM)
Procedure, shortened: as §1

[7] = tested on: THRa homodimer (NR concentration 90 nM)
Procedure, shortened: as §1

[8] = tested on: VDR homodimer (NR concentration 270 nM)
Procedure, shortened: as §1

Sequence	PBM binding z-score [1]	PBM binding z-score [2]	PBM binding z-score [3]	PBM binding z-score [4]	PBM binding z-score [5]	PBM binding z-score [6]	PBM binding z-score [7]	PBM binding z-score [8]
CGTCCAAGGTCATACGAGGTCAGTGAAGACAGAT	5.34	7.02	7.58	4.29	6.94	5.39	4.43	5.82
ATATGTAGGTTAGGGTCAATCAGAAAGTAGGGAA	3.59	4.12	3.71	1.23	5.05	3.83	2.6	2.43
CCTTACAGGTCAAGGTTATAGCACGGGTGGTACG	3.78	5.27	5.53	1.83	4.72	3.18	1.33	1.73
ATATGTAGGTTAGGGTCATTCGGAAAGTAGGGAA	3.62	4.07	3.15	2.51	5.06	4.16	3.3	4.24
ACTTACGGGTCAACGACGTTATAGCACGCGTATA	2.87	5.07	4.51	1.59	5.19	2.68	0.369	0.841
CTATGTAGGTTAAGGGGCTCATTCAGTTTGAAAG	0.464	0.537	0.331	0.357	0.409	0.521	0.0604	0.323
CGAACTAGGTCAGAGCAGGACAGTGAAGGATGAT	1.84	2.48	3.25	0.613	1.11	4.2	0.0649	-0.21
CGAACTAGGTCACCAGGACAGTGAGGAGGTTGGA	3.41	4.5	5.36	1.05	3.49	3.34	1.7	0.667
TCTAGTTGGTCAAAGGTCTCACACTCGAAATGCG	1.83	1.78	1.17	1.14	1.98	0.831	0.738	0.545
CGAACCAGGTCACCAGGACAGTGAAGAGGTTGGA	3.59	5.06	5.35	2.04	4.73	3.94	2.77	1.62
ATATGTAGGTTAAGGGTCATGCAGGTTGGTTCGC	3.89	5.07	3.84	1.76	6.52	3.5	1.93	3.81
TCTCGGAGGACACGAAAGGTCTGAGCTCGACATC	1.21	0.667	1.47	0.831	0.137	1.53	0.392	-0.266
CGTCCAAGGTCAATTCTAGGTCAGTGAAAGCATT	5.03	7.43	6.42	3.52	4.75	4.64	3.17	2.76
GGAACGGGGGCAAGTTGATAGCAGAGTTTGATGG	2.35	3.33	3.16	3.37	2.6	2.51	1.27	4.04
